This is part of a sample that, as a whole, favours compounds with a hit. Of some 83,000 tested, about 20% had one in any assay.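 Assay: single dose, 48 h. Readout: percent growth (0 = no net growth; negative = cell death). Active: <10.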 A number with no mark means an inactive call. The source made the active and inactive calls.
Each molecule was assayed on HL-60(TB) leukemia (assay: NCI-60 one-dose screen, 48 h (100 = growth as untreated, 0 = no growth, -100 = all killed)). Conditions: 10 µM unless noted.

SMILES | growth
COc1ccc(C2=NN(C(=O)COc3ccc(Cl)cc3)C(O)(c3cc(F)c(Cl)cc3Cl)C2)cc1 (stereo not given) | 95%
C#CCOc1cc(/C=N/Nc2nc(-c3ccc(OC)cc3)cs2)ccc1O | 97.6%
COC(=O)[C@H](C)NC(=O)[C@@H]1CCCN1C(=O)CNC(=O)[C@H](C)N | 104%
Cn1cc(-c2nc(-c3c[nH]c4ncccc34)cs2)c2cc(Br)ccc21 | 79.1%
COc1cc(CN)ccc1O | 73.9%
O=C(O)c1ccc(NCc2cn(-c3ccc(C(F)(F)F)cc3)nc2-c2ccc(C(=O)O)cc2)cc1 | 104%
Cc1cc2c(cc1C)[n+](Cc1ccc3ccccc3n1)cn2Cc1ccc2ccccc2n1 | -49.8% (active)
O=C(c1nc2ccccc2[nH]1)C1C(c2ccc([N+](=O)[O-])cc2)C2CC3CCCCC3N2[C@@]12C(=O)Nc1cc(Cl)ccc12 (stereo not given in full) | 8.45% (active)
N#CC1=C(N)Oc2c(sc3c(Br)cccc23)C1c1ccc([N+](=O)[O-])cc1 (stereo not given) | -13.7% (active)
CC1=NN(c2ccc(Cl)cc2)CC1(C)N=O (stereo not given) | 38.5%
Nc1ncnc2c1N=C(c1ccc(F)cc1)CC(c1cccc(Nc3ccnc4cc(Cl)ccc34)c1)N2 (stereo not given) | 83.6%
Cn1ccc(=O)c(C(=O)Nc2nsc3ccc([N+](=O)[O-])cc23)c1 | 54.9%
CCOC(=O)/C(=C/c1ccc([N+](=O)[O-])cc1)C(=O)c1ccccc1 | -20.8% (active)
CCc1oc2ccccc2c1C(=O)c1cc(Br)c(O)c(Br)c1 | 53%
CC(C)n1nc(C#Cc2cccc3cc(-c4cccc(C(F)(F)F)c4)ncc23)c2c(N)ncnc21 | 57.1%
O=[N+]([O-])c1ccc(O)c(S(=O)(=O)O)c1 | 101%
O=CCCCOCc1ccccc1 | 100%
CCCCCCN(CCCCCC)CC(O)c1ccc2c3c(cccc13)CC2 (stereo not given) | 64.6%
O=c1[nH]c(N2CCOCC2)nc2scc(-c3ccccc3)c12 | 103%
CCCn1c(=O)[nH]c(N)c([C@H]2c3ccccc3Oc3[nH]c(=O)n(CCC)c(=O)c32)c1=O | 32.9%

SMILES | growth
CC1(C)C(N)=Nc2cc(OCCCCN3Cc4ccccc4C3)c(OCC3CC3)cc21 | 99.7%
O=S(=O)(NCCCNc1cc(-c2cn(-c3ccccc3)nc2-c2cccc(O)c2)ccn1)c1ccc(F)cc1 | 30.5%
COc1cc(N)c2ncccc2c1SC | 107%
Nc1nnc(CSc2nnc3n(Cc4ccccc4)c(=O)c4c5c(sc4n23)CCCC5)s1 | 76.9%
O=C(O)C(=O)O | 151%
OC(CBr)CCBr (stereo not given) | 103%
COc1cccc2cc(N(C)c3ncnc4ccccc34)ccc12 | -29.1% (active)
COc1cc(C(=C2O[C@@H]([C@H]3COC(C)(C)O3)[C@H]3OC(C)(C)O[C@@H]23)c2cc(OC)c(OC)c(OC)c2)cc(OC)c1OC | 107%
Cn1cc(-c2[nH]c3cc(NC(=O)[C@H](N)C4CCCCC4)cc4c3c2C=NNC4=O)cn1 | -55.8% (active)
C#Cc1cccc(Nc2nc3cc([N+](=O)[O-])ccc3nc2Nc2ccc(O)cc2)c1 | 4.42% (active)
COc1ccc(C(=O)/C=C/c2ccc(Cl)cc2)cc1S(N)(=O)=O | -3.41% (active)
O=C(CC1(O)C(=O)Nc2ccc(Br)cc21)c1ccc(Cl)cc1 (stereo not given) | 80.1%
O=C(c1cccc(N2CCOCC2)n1)c1c[nH]c2ccccc12 | 98.9%
Nc1ccc(/C=N/Nc2ccnc3c(N)cccc23)c2cccnc12 | -60.4% (active)
Cc1ccc(C)n1-c1ccsc1C(=O)NNC(=O)C(Cl)Cl | 106%
C#C[C@@]1(O)[C@@H](CO)O[C@@H](n2cnc3c(-c4ccccc4)ncnc32)[C@@H]1O | 102%
CC(C)(C)n1cc(-c2ccnc(NCCCNS(=O)(=O)c3ccc(C(F)(F)F)cc3)c2)c(-c2cccc(O)c2)n1 | -24.5% (active)
CC[C@H](C)[C@@H]1NC(=O)[C@H](Cc2ccc(O)cc2)N(C)C(=O)[C@H](Cc2ccccc2)NC(=O)CN(C)C(=O)[C@@H]2CCCN2C(=O)[C@@H](Cc2ccccc2)N(C)C(=O)[C@H](CC(C)C)NC1=O | -24% (active)
CN(C)c1ccc(-c2ccc(-c3ccc(C(=N)N)c(F)c3)s2)cc1 | -46.1% (active)
COc1cc(/C=C/C(=O)c2ccc(NC(=O)CSc3nnc(-c4cc(-c5ccccc5)nc5ccccc45)n3-c3ccccc3)cc2)cc(OC)c1OC | 84.9%

From PubChem BioAssay (NCI)
